In all, about 5,500 compounds went through this assay and about 2,000 (36%) were called active. Another 18% or so got no clear call; they are omitted. No stated cut-off is given here; in the data, active means normalized growth mostly below about 0.91 (no sharp cut-off); inconclusive means no clear call, values can overlap the other calls; inactive means mostly above about 0.92. This is one part of the list.
Test: chemical genetic growth profiling, strain panel (AID 1159580);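 further: tested at 20 µM; growth read once vehicle control cultures reached saturation at 30 °C; 1 = growth at the plate median or of vehicle wells; lower values mean less growth of the strain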
Conditions: S. cerevisiae deletion strains, growth OD

Measured: normalized growth

CC1CC2C3CC(F)C4=CC(=O)C=CC4(C)C3(F)C(O)CC2(C)C1(O)C(=O)CO (centres undefined)
inactive: locus YAL013W, strain DEP1, hits give low values 1.03 | locus YAL021C, strain ccr4, hits give low values 0.997 | locus YAL026C, strain drs2, hits give low values 1 | locus YAL030W, strain snc1, hits give low values 1 | locus YBL061C, strain skt5, hits give low values 0.996 | locus YBR009C, strain hhf1, hits give low values 0.997 | locus YBR021W, strain FUR4, hits give low values 1.03 | locus YBR023C, strain chs3, hits give low values 0.988 | locus YBR171W, strain sec66, hits give low values 0.997 | locus YBR229C, strain ROT2, hits give low values 1.01 | locus YBR231C, strain swc5, hits give low values 0.992 | locus YBR279W, strain paf1, hits give low values 0.989 | locus YCL011C, strain gbp2, hits give low values 0.992 | locus YCL016C, strain dcc1, hits give low values 0.98 | locus YCL029C, strain bik1, hits give low values 1.03 | locus YCL061C, strain MRC1, hits give low values 0.999 | locus YCL069W, strain vba3, hits give low values 1.01 | locus YCR088W, strain abp1, hits give low values 1 | locus YDL005C, strain med2, hits give low values 0.993 | locus YDL035C, strain GPR1, hits give low values 1.05 | locus YDL040C, strain nat1, hits give low values 0.997 | locus YDL074C, strain BRE1, hits give low values 1.09 | locus YDL101C, strain DUN1, hits give low values 1.02 | locus YDL134C, strain PPH21, hits give low values 1.01 | locus YDL185W, strain tfp1, hits give low values 1.03 | locus YDL192W, strain arf1, hits give low values 1.03 | locus YDR001C, strain nth1, hits give low values 1.01 | locus YDR069C, strain doa4, hits give low values 1.01 | locus YDR101C, strain arx1, hits give low values 1.02 | locus YDR137W, strain rgp1, hits give low values 0.995 | locus YDR150W, strain NUM1, hits give low values 1.03 | locus YDR159W, strain sac3, hits give low values 1.01 | locus YDR162C, strain NBP2, hits give low values 1.02 | locus YDR195W, strain ref2 0.968 | locus YDR297W, strain sur2, hits give low values 0.99 | locus YDR318W, strain mcm21, hits give low values 1.05 | locus YDR334W, strain swr1, hits give low values 0.994 | locus YDR335W, strain msn5, hits give low values 1 | locus YDR388W, hits give low values 1.01 | locus YDR392W, strain spt3, hits give low values 0.995 | locus YDR502C, strain sam2, hits give low values 1.02 | locus YEL003W, strain gim4, hits give low values 1.01 | locus YEL037C, strain rad23, hits give low values 1 | locus YEL061C, strain CIN8 (second series), hits give low values 1.01 | locus YEL061C, strain CIN8, hits give low values 1.01 | locus YER015W, strain faa2, hits give low values 1 | locus YER016W, strain bim1, hits give low values 0.995 | locus YER110C, hits give low values 1.03 | locus YER111C, strain swi4, hits give low values 1 | locus YER155C, strain BEM2 (second series), hits give low values 1.03 | locus YER155C, strain BEM2, hits give low values 0.999 | locus YER167W, strain BCK2, hits give low values 1.05 | locus YFR010W, strain ubp6, hits give low values 1.01 | locus YGL078C, strain dbp3, hits give low values 1.02 | locus YGL086W, strain mad1, hits give low values 1.04 | locus YGL167C, strain pmr1, hits give low values 0.991 | locus YGL173C, strain kem1, hits give low values 1.01 | locus YGL227W, strain vid30, hits give low values 0.998 | locus YGL240W, strain doc1, hits give low values 1 | locus YGL248W, strain PDE1, hits give low values 1.01 | locus YGL253W, strain hxk2, hits give low values 0.983 | locus YGR078C, strain PAC10, hits give low values 1.04 | locus YGR135W, strain pre9, hits give low values 1.03 | locus YGR229C, strain SMI1, hits give low values 1.02 | locus YGR252W, strain gcn5, hits give low values 1.06 | locus YHR013C, strain ard1, hits give low values 0.985 | locus YHR027C, strain rpn1, hits give low values 1.01 | locus YHR030C, strain SLT2, hits give low values 1.02 | locus YHR079C, strain IRE1 (second series), hits give low values 1.02 | locus YHR094C, strain hxt1, hits give low values 1.02 | locus YHR129C, strain ARP1, hits give low values 1.01 | locus YHR142W, strain chs7, hits give low values 0.995 | locus YHR200W, strain rpn10, hits give low values 1.03 | locus YIL066C, strain RNR3, hits give low values 1.04 | locus YIL073C, strain SPO22, hits give low values 1.1 | locus YIL125W, strain kgd1, hits give low values 1.02 | locus YIR030C, strain dcg1, hits give low values 1.02 | locus YJL092W, strain hpr5, hits give low values 1 | locus YJL095W, strain BCK1 (second series), hits give low values 0.997 | locus YJL095W, strain BCK1, hits give low values 1.02 | locus YJL115W, strain asf1, hits give low values 1.01 | locus YJL129C, strain trk1, hits give low values 0.997 | locus YJL134W, strain LCB3, hits give low values 1.02 | locus YJL154C, strain vps35, hits give low values 1.01 | locus YJL164C, strain tpk1, hits give low values 1.01 | locus YJL166W, strain qcr8, hits give low values 0.993 | locus YJL168C, strain set2, hits give low values 1.02 | locus YJL187C, strain SWE1 (second series), hits give low values 1.02 | locus YJL187C, strain SWE1, hits give low values 0.986

Source: PubChem BioAssay AID1159580 (chemical genetic matrix, 2015)
